Consider 18 molecules from PubChem BioAssay AID2108 (National Center for Advancing Translational Sciences (NCATS), 2009).

The structures appear in SMILES notation. Records with an inconclusive call do not appear. Calls of active or inactive are those of the source. Calls follow the shape of the dose curve; as a rule, active = well fitted curve in the direction sought with a large enough effect; inconclusive = small, poorly fitted or top-dose-only effect, or effect the other way, or another doubt; inactive = no such curve, though single readings can be large or run the other way.

Alpha-galactosidase A (Homo sapiens), sequence (P06280 32-429 limits assumed): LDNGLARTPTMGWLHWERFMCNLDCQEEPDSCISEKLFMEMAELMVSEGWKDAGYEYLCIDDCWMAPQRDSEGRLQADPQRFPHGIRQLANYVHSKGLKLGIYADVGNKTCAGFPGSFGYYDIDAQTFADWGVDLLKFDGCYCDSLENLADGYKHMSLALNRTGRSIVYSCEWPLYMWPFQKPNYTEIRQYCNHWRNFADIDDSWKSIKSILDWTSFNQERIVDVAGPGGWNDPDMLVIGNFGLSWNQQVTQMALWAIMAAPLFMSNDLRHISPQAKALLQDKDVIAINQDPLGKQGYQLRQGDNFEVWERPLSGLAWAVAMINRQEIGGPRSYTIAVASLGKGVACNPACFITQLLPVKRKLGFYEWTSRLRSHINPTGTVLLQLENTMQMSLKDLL

For this test, the target named is Alpha-galactosidase A (Homo sapiens) (UniProt P06280). Description: Confirmation of Inhibitors of Human alpha-Galactosidase Using Spleen Homogenate. Also: 0% is about no effect. As to conditions: alpha-galactosidase enzyme activity; series mostly up to 56.2 µM; activity change: at the top concentration. An excerpt:
NIH Chemical Genomics Center [NCGC]
NIH Molecular Libraries Probe Production Centers Network [MLPCN]
Assay Submitter (PI): Wei Zheng
Alpha-galactosidase is a homodimeric glycoprotein that hydrolyzes the terminal alpha-galactosyl moieties from glycolipids and glycoproteins. Deficiency of this enzyme results in Fabry Disease with progressive accumulation of globotriaosylceramide and other glycosphingolipids in vascular endothelial cells that causes renal failure, myocardial infarction and stroke, and premature death in patients. It has been reported that the improper folding and trafficking of alpha-galactosidase resulting from genetic mutations may account for a significant number of Fabry patients. […] We optimized this alpha-galactosidase assay in 1536-well plate format for identification of novel small molecule inhibitors or activators with structures other than the sugar analogs in order to develop new pharmacological chaperones. In particular, this assay is directed towards discovering compounds active in more natural setting, tissue homogenate, that may have been missed by screens of the purified enzyme under more stringent conditions. This assay attempted to confirm hits from the primary screening.
NCGC Assay Protocol Summary:
This is a fluorogenic enzyme assay with 4-methylumbelliferyl-alpha-D-galactopyranoside as the substrate and human spleen homogenate containing alpha-galactosidase as the enzyme preparation. Upon hydrolysis of this fluorogenic substrate, the resulting product, 4-methylumbelliferone (which excites at 365 nm and emits at 440 nm) can be detected by a fluorescence plate reader. Data were normalized to the controls for basal activity (without enzyme) and 100% activity (with enzyme). The AC50 values were determined from concentration-response data modeled with the standard Hill equation.
Assay buffer: 50 mM citric acid (titrated with potassium phosphate to pH 5.0), 0.01% Tween-20 (pH 5.0 is an optimal condition for this enzyme assay)
1536-well assay protocol for the alpha-galactosidase from human spleen homogenate:
(1) Add 2 ul/well spleen homogenate (1 ug)
(2) Add 23 nL compounds in DMSO solution. The final titration was 0.5 nM to 58 uM.
(3) Add 2 ul of substrate (1 mM final)
(4) Incubate at 37C for 40 min
(5) Add 2 ul stop solution (1M NaOH and 1M Glycine mixture, pH 10)
(6) Detect the assay plate in a ViewLux plate reader (PerkinElmer) with Ex=365 nm and Em=440nm.
Keywords: Alpha-galactosidase, Fabry Disease, pharmacological chaperone, chaperone therapy, high throughput screening, alpha- galactosidase inhibitor, MLSMR, MLSCN, NIH Roadmap, qHTS and NCGC
For `CC(=O)[O][Hg][c]1ccccc1`, the “activity change” value was 4.67% [at 287 µM] (inactive).

As for `OC[C@@H]1[C@@H](O)[C@H](O)[C@H]2[C@@H](O)CCN21`, the “activity change” value was -8.3% (inactive).

Consider `O=C(O)c1ccccc1-c1c2cc(Br)c(=O)cc-2oc2[c]([Hg])c(O)c(Br)cc12`, for which the “activity change” value was -13.4% [at 287 µM] (inactive).

Consider `COc1ccc(Cc2nccc3cc(OC)c(OC)cc23)cc1OC`, for which the “activity change” value is -3.36% (inactive).

On to `O[C@H]1[C@H](O)[C@@H](O)CN2CC[C@H](O)[C@H]12`, for which the molecule was called inactive.

Turning to `CC(C)(C)c1cc(C=C(C#N)C#N)cc(C(C)(C)C)c1O`, the “activity change” value is -10.5% (inactive).

With `Cc1cc(C(=O)CS(=O)(=O)c2ccc(F)cc2)cc(C)c1OC(=O)N(C)C`, the “activity change” value is 2.73% [at 23.6 µM] (inactive).

Take `C/C(O)=C(/C#N)C(=O)Nc1cc(Br)ccc1Br`: the “activity change” value was -8.06% (inactive).

As for `Cc1ccc2c(CN3CC=C(c4ccccc4)CC3)cc(=O)oc2c1C`, the “activity change” value was 0.701% (inactive).

As for `Cc1cc(/C=C2\C(=O)NC(=O)N(c3ccc(F)cc3)C2=O)c(C)n1-c1ccc(C(=O)O)cc1`, the “activity change” value is 0.884% (inactive).

As to `CCCCC/C=C\C/C=C\C/C=C\C/C=C\CCCC(=O)NCCCC(=O)O`, the “activity change” value was -14.3% (inactive).

On to `CC(=O)Nc1ccc(OC(=O)c2ccccc2N)cc1`, for which the “activity change” value is 6.81% [at 23.6 µM] (inactive).

On to `Cc1[nH]c2ccccc2c1C1=CCNCC1`, for which the “activity change” value was 0.948% (inactive).

In the case of `Cc1cc(/C=C2/C(=O)NC(=O)N(Cc3ccco3)C2=O)c(C)n1-c1ccc(C(=O)O)cc1`, the “activity change” value is 1.17% (inactive).

For `CCOc1ccc2cc(C#N)c(=O)oc2c1`, the “activity change” value was 1.36% (inactive).

In the case of `O[C@@H]1[C@H](O)[C@H]2[C@@H](O)CCN2C[C@@H]1O`, the “activity change” value was -6.64% [at 287 µM] (inactive).

`O=c1[nH]c(CN2CC=C(c3ccccc3)CC2)nc2scc(-c3cccs3)c12`: the “activity change” value was -0.863% (inactive).

`C/C=C(/C)C(=O)O[C@H]1C(C)=C2C([C@@H]1OC(=O)CCCCCCC)[C@@](C)(OC(C)=O)C[C@@H](OC(=O)CCC)[C@@]1(O)[C@H]2OC(=O)[C@@]1(C)O` (stereo partly drawn): the “activity change” value was -13.8% (inactive).
